PPC-1+TRAIL kill: PPC-1 cancer cell killing with TRAIL present; PPC-1 cells + TRAIL, ATPLite viability luminescence; cell killing (% activity), % at 4 µM or 5 µM; 0.41% of 220,000 active;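 active = cell killing above 50% in the first pass at 4 µM, then a duplicate retest at 5 µM averaging 50% or more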;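 also: plate controls were cells with TRAIL plus DMSO for no effect and medium-only wells lacking cells for full effect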
Peg3 promoter: Peg3 promoter activity inhibition; HeLa PEG-Prom luciferase reporter, luminescence, overnight; inhibition, % at 20 µM; 1.7% of 360,000 active;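 active = inhibition of at least 50% at 20 µM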
KKLEB tox: counter-screen for CF NF-kB inhibitors: cytotoxicity. 0.36% of 360,000 active. KKLEB CF airway cells viability, ATPlite luminescence, overnight; stronger effect = lower value; cells stimulated with P. aeruginosa culture filtrate. AID 602141. activity change (cytotoxicity), % at 5 µM;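 active = corrected activity change at or below -50% at 5 µM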
HIF-2a block: inhibitors of HIF-2a | 786-0 RCC cells HIF-2a reporter, luciferase luminescence, overnight | inhibition, % at 18.8 µM | 0.72% of 360,000 active;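 active = inhibition of the luminescence signal of 40% or more relative to plate controls, in a single-dose primary screen at 18.75 µM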
CF NFkB inh: blocks PAF-induced NF-kB reporter in cystic fibrosis cells. inhibition, % at 5 µM. 0.86% of 360,000 active. KKLEB NF-kB-GFP reporter, GFP fluorescence overnight. AID 588850;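 active = at least 50% inhibition at 5 µM, scaled per plate between neutral and stimulator controls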;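 also: PAF is a Pseudomonas aeruginosa culture filtrate used as stimulus; plate controls were PAF-stimulated DMSO wells for no effect and unstimulated DMSO wells for full effect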
TRAIL sens C8: sensitizes caspase-8 expressing cells to TRAIL; NB7+C8 cells + TRAIL, ATPlite viability luminescence; 1% of 360,000 active; AID 624354; inhibition (viability loss, TRAIL sensitization), % at 10 µM;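 active = compounds causing at least 50% loss of cell viability in the single-dose screen, relative to plate controls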
The depositor's hits bear a star. The list is not random: actives were taken first. Their share in the collection is about 3.1%.

Results for COc1ccc(Cl)cc1NS(=O)(=O)c1cccc(C(=O)NCC(c2ccco2)N(C)C)c1 (stereo not drawn) ?
Peg3 promoter: 8.8; KKLEB tox: -0.2; HIF-2a block: 8.9; CF NFkB inh: -15.7; TRAIL sens C8: -2.2

How did O=C(/C=C/c1ccco1)Nc1ccc(C(=O)N2CCOCC2)cc1 do in these assays?
PPC-1+TRAIL kill: 20.9; Peg3 promoter: -19.1; KKLEB tox: -20.5; HIF-2a block: -42.9; CF NFkB inh: 22.5; TRAIL sens C8: 0.7

What do the screens show for `NS(=O)(=O)c1ccc(N/N=C/c2cn(-c3ccccc3)nc2-c2cccs2)c([N+](=O)[O-])c1`?
PPC-1+TRAIL kill: 39.9; Peg3 promoter: -0.7; KKLEB tox: -81.6*; HIF-2a block: 0.3; CF NFkB inh: 87.5*; TRAIL sens C8: 35.2

What do the screens show for `CCOc1ccc(-c2cnc3ccccc3n2)cc1`?
PPC-1+TRAIL kill: 18.6; Peg3 promoter: 28.4; KKLEB tox: -14.6; HIF-2a block: 70.6*; CF NFkB inh: -5.4; TRAIL sens C8: 65.9*

How did N#C/C(=N\Nc1cccc(C(F)(F)F)c1)C(=O)c1csc(-c2cccnc2)n1 do in these assays?
PPC-1+TRAIL kill: 1.9; Peg3 promoter: 25.5; KKLEB tox: -40.5; HIF-2a block: -29.0; CF NFkB inh: 53.4*; TRAIL sens C8: -13.3

What do the screens show for `COc1ccc(N2CCN(C(=O)c3c(-c4c(F)cccc4Cl)noc3C)CC2)cc1`?
Peg3 promoter: 8.2; KKLEB tox: -4.2; HIF-2a block: 14.8; CF NFkB inh: -24.6; TRAIL sens C8: 0.3

How did C[C@H]1[C@@H](Cc2cc(Cl)cc(Cl)c2)N(c2ccccc2)c2ccccc2CN1Cc1ccccc1 do in these assays?
HIF-2a block: -0.8; TRAIL sens C8: 38.5

Results for Clc1ccc2c(c1)C(N1CCNCC1)Cc1ccccc1S2 (stereo not drawn) ?
PPC-1+TRAIL kill: 18.9; Peg3 promoter: 104.2*; KKLEB tox: -24.5; HIF-2a block: 39.0; CF NFkB inh: 24.1; TRAIL sens C8: 34.2

How did N#C/C(=C\c1ccc2c(c1)OCO2)C(N)=S do in these assays?
PPC-1+TRAIL kill: 12.7; Peg3 promoter: -0.3; KKLEB tox: 7.2; HIF-2a block: 18.7; CF NFkB inh: 8.2; TRAIL sens C8: 0.6

Results for C#CCOCCOCCOCCNc1nc(N2CCN(C(=O)CCCCCCCCCCNC(=O)Cn3cc(C[C@@H](C)O)nn3)CC2)nc(N2CCN(C(=O)CCCCCCCCCCNC(=O)[C@H](CCCCN)n3cc(C[C@@H](C)CC)nn3)CC2)n1 ?
Peg3 promoter: 99.2*; KKLEB tox: -23.2; HIF-2a block: 3.8; CF NFkB inh: 9.6; TRAIL sens C8: 86.1*

What do the screens show for `O=C(C[C@H]1CC[C@H]2[C@@H](COC[C@H](O)CN2Cc2ccccc2)O1)NCCCN1CCOCC1`?
HIF-2a block: 7.8; TRAIL sens C8: -18.5

How did Cn1c(=O)c2cc(NC(=O)Nc3ccccc3)ccc2n1Cc1ccccc1 do in these assays?
Peg3 promoter: -60.1; KKLEB tox: -7.8; HIF-2a block: -144.4; CF NFkB inh: -1.3; TRAIL sens C8: 1.2

What do the screens show for `Cc1cccc(OCc2ccccc2)n1`?
Peg3 promoter: 11.5; KKLEB tox: 3.6; HIF-2a block: 9.6; CF NFkB inh: -37.8; TRAIL sens C8: 0.0

Results for Nc1nc(-c2cccnc2)nc2sc3c(c12)CCCC3 ?
PPC-1+TRAIL kill: 48.7; Peg3 promoter: -313.0; KKLEB tox: -2.7; HIF-2a block: -296.6; CF NFkB inh: -38.8; TRAIL sens C8: 60.1*

How did COc1cc(NC(=O)c2cccs2)c(OC)cc1NC(=O)Nc1ccc(F)cc1 do in these assays?
Peg3 promoter: 41.5; KKLEB tox: 16.0; HIF-2a block: 19.6; CF NFkB inh: -1.6; TRAIL sens C8: -6.8

What do the screens show for `Cc1c(Cl)cccc1Nc1n[nH]c(=S)s1`?
Peg3 promoter: 101.1*; KKLEB tox: -0.6; HIF-2a block: -39.9; CF NFkB inh: -17.3; TRAIL sens C8: -1.0

How did CC(CC(=O)Nc1ccc(Cl)c(S(=O)(=O)N2CCOCC2)c1)c1ccccc1 (stereo not drawn) do in these assays?
Peg3 promoter: 11.8; KKLEB tox: 6.7; HIF-2a block: 9.6; CF NFkB inh: -15.3; TRAIL sens C8: 10.7

How did CCCN(C)C1CN(Cc2cn(Cc3ccccc3)nn2)S(=O)(=O)C1 (stereo not drawn) do in these assays?
HIF-2a block: -10.3; TRAIL sens C8: -19.2

Results for CCN(CC)CCCN(C(=O)c1ccco1)c1nc(-c2ccc(Cl)cc2)cs1 ?
Peg3 promoter: 64.0*; KKLEB tox: 0.2; HIF-2a block: 12.7; CF NFkB inh: 7.4; TRAIL sens C8: 14.8

Results for COc1ccc(OC)c(/C=C/c2ccc3cccc(O)c3n2)c1 ?
Peg3 promoter: 83.4*; KKLEB tox: 4.9; HIF-2a block: -94.6; CF NFkB inh: -41.3; TRAIL sens C8: 8.2

Results for O=C(NCc1cccs1)C1C(=O)Nc2ccccc2C(=O)N1Cc1ccccc1 (stereo not drawn) ?
HIF-2a block: 12.4; TRAIL sens C8: 3.3

How did C[C@@]12C(=O)Nc3cc(F)ccc3C(=O)N1[C@H]1c3cc(Br)ccc3OC[C@@H]1[C@@H]2c1ccccc1 do in these assays?
Peg3 promoter: 54.0*; KKLEB tox: -12.9; HIF-2a block: -7.8; CF NFkB inh: 13.4; TRAIL sens C8: 21.8

Results for O=C(c1ccncc1)N1CCN(c2cc(-c3ccccc3)nc3cc(-c4cccc(Cl)c4)nn23)CC1 ?
Peg3 promoter: 47.3; KKLEB tox: -6.6; HIF-2a block: -26.2; CF NFkB inh: 3.6; TRAIL sens C8: 70.2*

How did N#C/C(=N\Nc1cccc(Cl)c1)C(=O)c1ccccc1 do in these assays?
PPC-1+TRAIL kill: -24.4; Peg3 promoter: -38.7; KKLEB tox: -24.7; HIF-2a block: -175.2; CF NFkB inh: 35.8; TRAIL sens C8: 17.1

How did Cc1nn(CCCC(=O)NCCc2ccccc2)c(=O)c2nccn12 do in these assays?
Peg3 promoter: 2.1; KKLEB tox: 0.1; HIF-2a block: 1.4; CF NFkB inh: -32.8; TRAIL sens C8: -6.0

How did O=C(N/N=C/C=C/c1ccccc1)c1cc2c(ccc3ccccc32)o1 do in these assays?
PPC-1+TRAIL kill: 41.2; Peg3 promoter: 1.5; KKLEB tox: -11.5; HIF-2a block: -16.9; CF NFkB inh: -9.0; TRAIL sens C8: 57.2*

Results for Fc1ccc(-n2nnnc2-c2cnc(-c3cccs3)nc2C(F)(F)F)cc1 ?
PPC-1+TRAIL kill: 2.6; Peg3 promoter: 100.2*; KKLEB tox: -14.8; HIF-2a block: 5.1; CF NFkB inh: -7.0; TRAIL sens C8: 39.2

Results for Clc1cccc2c1Sc1ccccc1CC2N1CCNCC1 (stereo not drawn) ?
PPC-1+TRAIL kill: 17.3; Peg3 promoter: 108.5*; KKLEB tox: -25.0; HIF-2a block: 15.4; CF NFkB inh: 37.5; TRAIL sens C8: 16.4

How did COc1ccc(CN2C(=O)c3cccnc3C2=O)cc1S(=O)(=O)N1CCOc2ccc(C)cc21 do in these assays?
Peg3 promoter: 8.4; KKLEB tox: -1.9; HIF-2a block: 0.2; CF NFkB inh: 19.7; TRAIL sens C8: -3.1

What do the screens show for `Cc1cc(NC(=O)Nc2ccccc2[N+](=O)[O-])n(C)n1`?
Peg3 promoter: -3.5; KKLEB tox: 4.6; HIF-2a block: -4.4; CF NFkB inh: -17.3; TRAIL sens C8: -13.6

From PubChem BioAssay
